Results taken from PubChem BioAssay (NCATS).
Inconclusive results are not listed. Calls of active or inactive are those of the source. Unless noted, the call rests on the fitted dose curve; in most records, active means well fitted curve in either direction with a large enough effect (not every such curve was filed as active); inconclusive means small, poorly fitted or top-dose-only effect, or another doubt; inactive means flat fitted curve, though single readings scatter.

Assays:
[1] = AP1 Signaling Pathway (AID 357); details: ME-180 AP-1-bla reporter, EGF-induced, beta-lactamase ratio, 5 h; at 17.2 µM (top of the series) unless noted; further: on the % scale 0 is the no-effect control and ±100 the full control effect
In short: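 ME-180 cells with beta-lactamase reporter under AP-1 response element, stimulated with EC50 EGF; compounds tested in titration series, 5 h at 37 °C. CCF4 substrate added 2.5 h at room temperature; 460/530 nm emission ratio gave %activity and AC50.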

[2] = NFAT Signaling Pathway (AID 444); details: Jurkat NFAT-bla M1, carbachol, beta-lactamase ratio, 5 h; at 17.2 µM (top of the series) unless noted;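 further: carbachol stimulus at about its EC50 of 1 µM final; on the % scale 0 is the no-effect control and ±100 the full control effect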
In short: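 Jurkat cells with NFAT-driven β-lactamase reporter and co-expressed M1 receptor, stimulated with carbachol (final 1 uM, ~EC50), compound titration, 5 h at 37 °C. CCF4 loaded 1 h at RT; 460/530 nm ratio gave %activity and AC50.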

[3] = Stat Signaling Pathway (AID 446); details: ME-180 SIE beta-lactamase reporter, IL-6 stimulated, 5 h; at 17.2 µM (top of the series) unless noted;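 further: ME-180 cervical cancer cells given 40 pM IL-6 alongside compound; SIE-controlled beta-lactamase reporter measured as 460/530 nm FRET emission ratio; on the % scale 0 is the no-effect control and ±100 the full control effect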
In short: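 Normalization used AC90 stimulation (300 pM IL-6) and AC90 inhibition (125 nM pan-JAK inhibitor at 40 pM IL-6). The underlying signal is SIE-driven beta-lactamase in ME-180 cells after 5 h IL-6 exposure with compound.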

[4] = qHTS Assay for Identification of Small Molecule Agonists for Hypoxia Response Element Signaling Pathway (AID 914; active means well fitted activation curve with a large enough effect in the signal ratio, with a control signal flat, not every such curve was filed as active; the % refers to the signal ratio; further: % of control where 0% means no effect); details: ME-180 (cervical carcinoma) HRE-bla reporter, beta-lactamase ratio, CoCl2, 17 h; activation: hits give high values
In short: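 Cells were plated overnight, pin-dosed with compound in a titration series, co-stimulated with EC50 CoCl2 and incubated 17 hours at 37 degrees Celsius. CCF4 substrate was then loaded, and AC50 values came from the 460nm/530nm ratio.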

[5] = biological target: Mitogen-activated protein kinase 10 (Mus musculus) (UniProt Q61831); assay: JNK3 AlphaScreen Assay (AID 530);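 further: kinase came from lysate of stimulated human HepG2 cells; signal reports phosphorylation of biotinylated GST-cJun 1-79 at Ser73 with 10 µM ATP; on the % scale 0 is the no-effect control and ±100 the full control effect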
In short: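 Activity was read by AlphaScreen after JNK3-containing HepG2 lysate (cytokine pre-activated) phosphorylated biotinylated GST-cJun with 10 uM ATP at room temperature. Phospho-Ser73 cJun antibody with Protein-A acceptor beads provided detection.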

[6] = biological target: 3',5'-cyclic-AMP phosphodiesterase 4B (Homo sapiens) (UniProt Q07343); assay: qHTS Assay for Inhibitors of PDE-IV (AID 607; active means well fitted activation curve with a large enough effect in the main read-out, with a control signal flat, not every such curve was filed as active; further: % of control where 0% means no effect)
3',5'-cyclic-AMP phosphodiesterase 4B (Homo sapiens), sequence (Q07343 whole entry, looked up): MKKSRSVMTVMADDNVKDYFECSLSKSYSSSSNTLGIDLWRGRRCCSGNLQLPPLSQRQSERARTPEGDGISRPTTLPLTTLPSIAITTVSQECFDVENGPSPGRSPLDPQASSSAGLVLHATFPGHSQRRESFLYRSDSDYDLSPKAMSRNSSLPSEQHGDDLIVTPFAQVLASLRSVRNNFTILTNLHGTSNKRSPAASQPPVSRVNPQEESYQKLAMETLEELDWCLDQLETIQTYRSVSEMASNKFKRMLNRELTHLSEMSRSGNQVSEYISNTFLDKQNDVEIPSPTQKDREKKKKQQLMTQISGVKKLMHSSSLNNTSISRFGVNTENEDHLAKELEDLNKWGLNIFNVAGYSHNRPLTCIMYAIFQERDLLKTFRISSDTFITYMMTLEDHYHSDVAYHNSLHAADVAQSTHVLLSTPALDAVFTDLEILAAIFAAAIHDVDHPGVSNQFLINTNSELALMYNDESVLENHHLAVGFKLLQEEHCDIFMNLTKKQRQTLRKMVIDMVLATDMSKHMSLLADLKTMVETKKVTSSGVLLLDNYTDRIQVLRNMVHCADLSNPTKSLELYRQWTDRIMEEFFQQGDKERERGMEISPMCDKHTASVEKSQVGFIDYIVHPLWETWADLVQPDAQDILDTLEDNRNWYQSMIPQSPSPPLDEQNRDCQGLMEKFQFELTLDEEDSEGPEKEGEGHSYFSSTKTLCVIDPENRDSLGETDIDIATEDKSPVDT
In short: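 HEK293 ACTOne cells with CNG channel (1000/well), endogenous PDE4; membrane potential dye, compounds up to 22.9 uM final. Fluorescence Ex 535/Em 590; RO 20-1724 (100 uM final) as reference.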

[7] = biological target: ATP-dependent 6-phosphofructokinase (Trypanosoma brucei brucei) (UniProt O15648); assay: qHTS Assay to Find Inhibitors of T. brucei phosphofructokinase: hit validation (AID 492961; active means well fitted curve in the direction sought with a large enough effect; an effect the other way counts as inactive or inconclusive)
ATP-dependent 6-phosphofructokinase (Trypanosoma brucei brucei), sequence (O15648 whole entry, looked up): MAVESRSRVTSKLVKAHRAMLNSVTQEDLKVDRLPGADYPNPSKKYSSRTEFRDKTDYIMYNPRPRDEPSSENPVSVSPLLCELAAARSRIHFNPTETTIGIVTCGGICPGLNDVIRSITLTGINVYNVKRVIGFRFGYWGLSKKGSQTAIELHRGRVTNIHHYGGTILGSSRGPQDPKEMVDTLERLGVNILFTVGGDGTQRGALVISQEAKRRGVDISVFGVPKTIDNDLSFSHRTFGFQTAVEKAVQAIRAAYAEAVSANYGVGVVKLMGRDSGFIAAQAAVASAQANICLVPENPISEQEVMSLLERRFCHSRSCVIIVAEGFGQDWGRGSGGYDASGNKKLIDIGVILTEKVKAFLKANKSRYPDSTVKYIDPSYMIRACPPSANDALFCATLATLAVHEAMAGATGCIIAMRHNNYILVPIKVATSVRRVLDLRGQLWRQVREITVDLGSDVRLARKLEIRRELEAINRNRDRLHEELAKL
In short: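 Inhibition of parasite PFK is measured as reduced ADP formation, quantified via luciferase after ATP depletion. Assay used 0.1 mM ATP, 0.5 mM F6P, 1.25 nM enzyme, 45 min incubation.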

[8] = biological target: Ubiquitin carboxyl-terminal hydrolase 1 (Homo sapiens) (UniProt O94782); assay: Inhibitors of USP1/UAF1: Pilot qHTS (AID 504865; active means well fitted curve in the direction sought with a large enough effect; an effect the other way counts as inactive or inconclusive;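 further: rhodamine fluorescence freed from ubiquitin-rhodamine substrate followed over time; top concentration of the series differs between compounds; on the % scale 0 is the no-effect control and ±100 the full control effect; nearly all actives have a fitted effect of over 35% in size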)
Ubiquitin carboxyl-terminal hydrolase 1 (Homo sapiens), sequence (O94782 whole entry, looked up): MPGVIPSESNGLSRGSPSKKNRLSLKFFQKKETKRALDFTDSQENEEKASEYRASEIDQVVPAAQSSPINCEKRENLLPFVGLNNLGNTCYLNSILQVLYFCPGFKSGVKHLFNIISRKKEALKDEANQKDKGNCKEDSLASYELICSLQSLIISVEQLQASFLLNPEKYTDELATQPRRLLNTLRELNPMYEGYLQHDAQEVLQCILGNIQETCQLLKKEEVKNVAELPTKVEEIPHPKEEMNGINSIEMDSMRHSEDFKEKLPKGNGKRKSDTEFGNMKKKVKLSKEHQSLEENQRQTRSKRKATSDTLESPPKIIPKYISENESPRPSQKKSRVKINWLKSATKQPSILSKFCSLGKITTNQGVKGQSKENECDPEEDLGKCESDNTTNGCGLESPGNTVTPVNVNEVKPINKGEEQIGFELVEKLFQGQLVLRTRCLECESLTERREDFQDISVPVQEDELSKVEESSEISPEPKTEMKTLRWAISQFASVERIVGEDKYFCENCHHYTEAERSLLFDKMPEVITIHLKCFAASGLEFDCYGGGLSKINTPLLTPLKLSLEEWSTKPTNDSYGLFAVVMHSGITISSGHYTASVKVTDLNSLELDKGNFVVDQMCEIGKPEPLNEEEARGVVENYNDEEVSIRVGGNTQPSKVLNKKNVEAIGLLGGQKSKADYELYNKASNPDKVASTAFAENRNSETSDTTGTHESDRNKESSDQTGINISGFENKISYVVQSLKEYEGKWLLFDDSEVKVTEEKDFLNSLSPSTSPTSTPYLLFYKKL
In short: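 In 50mM HEPES pH 7.8 containing 0.5mM EDTA, 1mM TCEP, 0.1 mg/ml BSA and 0.01% Tween-20, 1nM USP1/UAF1 is exposed to compound for 15 min, then Ub-Rho (150nM final) is added and fluorescence is read over time.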

[9] = biological target: Luciferin 4-monooxygenase (Photinus pyralis) (UniProt P08659); assay: Biochemical firefly luciferase enzyme assay for NPC (AID 624030; active means well fitted curve in the direction sought with a large enough effect; an effect the other way counts as inactive or inconclusive;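 further: purified P. pyralis luciferase at 10 nM with luciferin and ATP substrate; 0% = DMSO and -100% = full luciferase inhibition by PTC124 control; nearly all actives have a fitted effect of over 70% in size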)
Luciferin 4-monooxygenase (Photinus pyralis), sequence (P08659 whole entry, looked up): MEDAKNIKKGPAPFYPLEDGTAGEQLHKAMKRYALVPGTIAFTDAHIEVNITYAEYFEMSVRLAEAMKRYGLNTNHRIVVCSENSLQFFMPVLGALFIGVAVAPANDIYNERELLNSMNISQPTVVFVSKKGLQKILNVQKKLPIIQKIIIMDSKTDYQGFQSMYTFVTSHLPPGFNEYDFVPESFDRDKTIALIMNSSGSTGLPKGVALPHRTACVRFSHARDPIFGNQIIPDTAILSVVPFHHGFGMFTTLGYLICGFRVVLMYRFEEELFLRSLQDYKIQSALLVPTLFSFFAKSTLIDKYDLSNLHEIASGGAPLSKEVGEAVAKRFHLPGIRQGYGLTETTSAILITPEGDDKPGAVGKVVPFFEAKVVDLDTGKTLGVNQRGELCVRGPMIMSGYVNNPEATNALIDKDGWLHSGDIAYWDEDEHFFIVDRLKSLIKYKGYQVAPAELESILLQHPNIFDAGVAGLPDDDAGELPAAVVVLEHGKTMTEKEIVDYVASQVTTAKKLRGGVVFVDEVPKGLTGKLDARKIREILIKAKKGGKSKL
In short: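 Purified P. pyralis luciferase at 10 nM in 50 mM Tris Acetate (final), luminescence read within 5 minutes of enzyme addition to compounds. Activity normalised to PTC124 versus DMSO; concentration-response curves classed by r2, magnitude and activity.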

[10] = S16 Schwann cell viability assay (CellTiter-Glo assay) (AID 624031; active means well fitted curve in the direction sought with a large enough effect; an effect the other way counts as inactive or inconclusive;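 further: native untransfected S16 rat Schwann cells; cellular ATP luminescence as a viability measure; plate controls were DMSO-treated cells for no effect and cell-free wells for full effect; nearly all actives have a fitted effect of over 70% in size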)
In short: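 Cells were seeded at 500-750 per well in phenol red-free DMEM with 10% FBS and left overnight. Compounds or DMSO were pinned in, incubation ran 24 h at 37 °C/5% CO2, then CellTiter-Glo reagent was added and luminescence measured.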

[11] = S16 Schwann cell PMP22 intronic element firefly luciferase assay (AID 624032; active means well fitted curve in the direction sought with a large enough effect; an effect the other way counts as inactive or inconclusive;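 further: plate controls were DMSO for no effect and PTC124 positive control mean for full effect; nearly all actives have a fitted effect of over 30% in size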)
In short: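 Rat S16 Schwann cells stably carrying firefly luciferase driven by a PMP22 intronic element, in 10% FBS, treated 24 h at 37 C. ONE-Glo luminescence normalized to PTC124 control and DMSO (0%); curves classed by r2, magnitude and activity.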

[12] = S16 Schwann cell PMP22 intronic element beta-lactamase assay (AID 624044; calls by dose curve;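 further: 0% = DMSO and -100% = potassium clavulanate positive control; nearly all actives have a fitted effect of over 15% in size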); details: S16 rat Schwann cells, PMP22 element beta-lactamase FRET, 24 h; ratio activity, negative = inhibition: at 38.3 µM (top of the series)
In short: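 Beta-lactamase reporter under a PMP22 intronic regulatory element in stable S16 rat Schwann cells; 24 h compound exposure. 460 nm blue signal normalized between DMSO (0%) and potassium clavulanate, with 535 nm FRET tracking viability; curves classed by r2 and response.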

ATS189 = assay: qHTS profiling for inhibitors of Plasmodium falciparum proliferation (AID 504749; active means well fitted curve in the direction sought with a large enough effect; an effect the other way counts as inactive or inconclusive; further: nearly all actives have a fitted effect of over 60% in size; further: potency means the concentration at half of the fitted maximal effect;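 on activity, negative = inhibition: 0% = DMSO vehicle and full inhibition = artemisinin control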); details: P. falciparum in erythrocytes, SYBR Green DNA, 72 h; series mostly up to 28.7 µM
In short: (§1)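 Each compound contacts P. falciparum-infected red blood cells for 72 h at 37 C; lysis buffer (Tris, EDTA, saponin, Triton X, SYBR Green I) is added and fluorescence measured next morning; values normalized to controls.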

CP262 = assay: as above; details: P. falciparum in erythrocytes, SYBR Green DNA, 72 h; series mostly up to 28.7 µM
In short: as §1

CP297 = assay: as above; details: P. falciparum in erythrocytes, SYBR Green DNA, 72 h; series mostly up to 28.7 µM
In short: as §1

CP335 = assay: as above; details: P. falciparum in erythrocytes, SYBR Green DNA, 72 h; series mostly up to 28.7 µM
In short: as §1

Dd2 = assay: as above; details: P. falciparum in erythrocytes, SYBR Green DNA, 72 h; series mostly up to 28.7 µM
In short: as §1

TAB109 = assay: as above; details: P. falciparum in erythrocytes, SYBR Green DNA, 72 h; series mostly up to 28.7 µM
In short: as §1

W2 = assay: as above; details: P. falciparum in erythrocytes, SYBR Green DNA, 72 h; series mostly up to 28.7 µM
In short: as §1

[13] = biological target: Glucocorticoid receptor (Homo sapiens) (UniProt P04150); assay: GR-GFP Redistribution (AID 450;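 active means compounds whose dose series gives a full or clear partial fitted curve of increased nuclear translocation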; further: potency means the concentration at half of the fitted maximal effect)
Glucocorticoid receptor (Homo sapiens), sequence (P04150 whole entry, looked up): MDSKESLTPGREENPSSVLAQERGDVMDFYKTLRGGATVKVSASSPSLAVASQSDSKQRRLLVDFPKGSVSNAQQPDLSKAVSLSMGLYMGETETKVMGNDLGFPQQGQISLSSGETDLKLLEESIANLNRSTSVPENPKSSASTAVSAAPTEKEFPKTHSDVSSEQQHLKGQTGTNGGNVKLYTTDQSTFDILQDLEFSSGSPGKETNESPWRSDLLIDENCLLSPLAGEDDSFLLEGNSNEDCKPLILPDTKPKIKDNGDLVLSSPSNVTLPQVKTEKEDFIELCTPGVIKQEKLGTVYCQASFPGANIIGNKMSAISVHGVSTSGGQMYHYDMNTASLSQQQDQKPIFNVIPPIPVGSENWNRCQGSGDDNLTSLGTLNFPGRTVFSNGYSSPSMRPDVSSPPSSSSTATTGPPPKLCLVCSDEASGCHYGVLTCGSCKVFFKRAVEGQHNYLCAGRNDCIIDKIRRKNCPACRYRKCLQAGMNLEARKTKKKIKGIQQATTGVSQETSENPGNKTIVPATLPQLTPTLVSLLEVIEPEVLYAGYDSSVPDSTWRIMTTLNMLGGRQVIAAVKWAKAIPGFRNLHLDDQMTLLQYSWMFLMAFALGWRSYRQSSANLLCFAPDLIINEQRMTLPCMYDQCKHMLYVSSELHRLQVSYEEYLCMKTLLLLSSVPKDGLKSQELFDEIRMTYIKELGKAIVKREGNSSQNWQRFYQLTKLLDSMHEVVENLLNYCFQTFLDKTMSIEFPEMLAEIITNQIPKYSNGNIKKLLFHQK

COC(=O)c1ccc(C(=O)OC)c(NC(=O)c2cc3ccccc3o2)c1
inactive: activity change, negative = inhibition [1] -4.57% | activity change, negative = inhibition [2] 3.55% | activity, negative = inhibition [3] 8.58% | activation [4] -0.252%

CCC[C@H]1C[C@H](C(=O)N[C@@H]([C@H]2O[C@@H](SC)[C@@H](O)[C@@H](O)[C@@H]2O)[C@H](C)Cl)N(C)C1
active: Potency (CP262) 0.0151 µM | Potency (CP297) 0.0601 µM | Potency (CP335) 0.0601 µM | Potency (Dd2) 0.0447 µM | Potency (TAB109) 0.0316 µM | Potency (W2) 0.0426 µM
inactive: activity change, negative = inhibition [1] -4.04% | activity change, negative = inhibition [2] 0.269% | activity, negative = inhibition [3] 1.36% | Potency [5] | Potency [6] | Potency [7] | Potency [8] | Potency [9] | Potency [10] | Potency [11] | Potency [12] | Potency (ATS189)

Cc1cccc(N2CC(=O)N(c3cccc(C)c3)CC2=O)c1
inactive: activity change, negative = inhibition [1] 5.22% | activity change, negative = inhibition [2] 5.99% | activity, negative = inhibition [3] 0.983% | Potency [13] > 20.6 µM | activation [4] 1.3%

CNc1ccccc1-c1nc2ccccc2n(C)c1=O
inactive: activity change, negative = inhibition [1] 11.2% | activity change, negative = inhibition [2] -2.49% | activity, negative = inhibition [3] 12% | Potency [13] > 20.6 µM | activation [4] -4.3%

CN1C(=O)C2(N=c3ccccc3=N2)c2ccccc21
inactive: activity change, negative = inhibition [1] 15.2% | activity change, negative = inhibition [2] 25.6% | Potency [13] > 20.6 µM

COc1ccc(-c2cc(-c3ccccc3)n3ncnc3n2)cc1
inactive: activity change, negative = inhibition [1] -5.02% | activity change, negative = inhibition [2] -9.06% | Potency [13] > 20.6 µM

Cc1cc(=O)oc(C)c1C(=O)NCCN1CCOCC1
inactive: activity change, negative = inhibition [1] 11.5% | activity change, negative = inhibition [2] 7.8% | Potency [13] > 20.6 µM

CC(C)C1Cc2c(C#N)c(N)n(C)c(=S)c2CO1 (stereo unspecified)
inactive: activity change, negative = inhibition [1] -4.25% | activity change, negative = inhibition [2] -23.6% | activity, negative = inhibition [3] 4.22% | Potency [13] > 20.6 µM | activation [4] -0.94%
